The source of these data is PubChem BioAssay AID588719 (Southern Research Specialized Biocontainment Screening …, 2011).

The structures appear in SMILES notation. The campaign covered roughly 1,500 compounds. About 920 (61%) were called active. The rule behind the calls is not given here. The set was probably picked from earlier hits. The list shows a part of the results. Entries with a potency or affinity are not part of this list.

The nature of the test: Vero 76 cell cytotoxicity, dose response, cytotoxicity control for VEEV inhibitor project (AID 588719). The note with it: Vero 76 cells viability, cytotoxicity counter-screen; series mostly up to 25 µM. For orientation: The purpose of a counterscreen is to sort out artefacts and off-target activity.
As for `OCC1(CCOc2ccccc2)CCN(Cc2nc3ccc(F)cc3[nH]2)CC1`, the call was inactive.
On to `COc1ccc(S(=O)(=O)N2CCC(C(=O)N[C@@H](C)C(=O)NCc3ccc(F)cc3)CC2)cc1`, for which the compound was classed as inactive.
In the case of `CCCN1C(=O)c2ccccc2NC1c1ccc(OC)cc1O` (centres undefined), the call was inactive.
Turning to `COc1ccc(C(=O)/C=C/C(=O)N(CC(=O)NC2CCCCC2)Cc2ccccc2OC)c(O)c1`, the compound was classed as inactive.
With `CCN1CCN(Cc2nc3ccc([N+](=O)[O-])cc3c(=O)n2-c2ccccc2F)CC1` the entry was “inactive”.
Take `Cc1onc(C(=O)Nc2cccc(C(F)(F)F)c2)c1[N+](=O)[O-]`: the result was inactive.
For `CC1(NS(=O)(=O)c2ccc(Cl)s2)CCS(=O)(=O)C1` (centres undefined), the call was inactive.
On to `C/C(=N/OCO/N=C(\C)c1ccccc1)c1ccccc1`, for which the compound was classed as inactive.
Regarding `O=S(=O)(Nc1nc2ccccc2nc1NCc1ccco1)c1ccc(F)cc1`, the compound was called inactive.
Turning to `O=S(=O)(c1ccc(Cl)cc1)N1CCN(C(=S)Nc2ccccc2F)CC1`, the result was inactive.
On to `CCC1CCCCN1S(=O)(=O)c1ccc(NC(=O)c2nc(S(C)(=O)=O)ncc2Cl)cc1` (centres undefined), for which the result was inactive.
`CC(C)(C)OC(=O)[C@H](Cc1ccccc1)NC(=O)c1nc[nH]c1C(=O)N1CCN(C(=O)OC(C)(C)C)CC1`: the compound was classed as inactive.
Consider `C[C@@H](NC(=O)c1nc[nH]c1C(=O)N1CCN(C(=O)OC(C)(C)C)CC1)c1ccccc1`, for which the compound was classed as inactive.
For the compound `CCn1c2ccccc2c2cc(NC(=O)c3ccc(=O)oc3)ccc21`, the compound was called inactive.
On to `CN(C)CCOCCOc1ccc(Cl)cc1C(C)(C)C`, for which the call was inactive.
With `O=c1cc(-c2ccccc2)nc(/C=C/c2ccccc2)[nH]1` the entry was “inactive”.
Turning to `Cc1nonc1OC(C)CNCCNc1ccc([N+](=O)[O-])cc1` (centres undefined), the compound was called inactive.
Turning to `COc1ccc(-n2c(CN3CCC(C(N)=O)CC3)nc3ccc([N+](=O)[O-])cc3c2=O)c(OC)c1`, the compound was classed as inactive.
`CCn1cc(C(=O)O)c(=O)c2cc(F)c(N3CCN(C(=S)NC(=O)c4ccc(F)cc4)CC3)cc21`: the compound was classed as inactive.
`S=c1[nH]nc(-c2ccccn2)n1/N=C/c1ccc(-c2ccccc2Br)o1`: the compound was classed as inactive.
In the case of `O=C(Nc1ccc(Cl)cc1C(=O)c1ccccn1)c1ccccc1`, the result was inactive.
Consider `O=C(O)c1cccnc1Nc1ccc(Cl)cc1`, for which the call was inactive.
On to `Cc1cc(C(=O)Cn2nnc3ccccc3c2=O)c(C)n1-c1ccccc1F`, for which the compound was classed as inactive.
Regarding `Cc1ccc(C)c(-n2cc(CNC(C)Cn3cncn3)c(-c3ccccc3)n2)c1` (centres undefined), the compound was classed as inactive.
As to `O=C(N/N=C(\CC(=O)c1cccs1)C(F)(F)F)c1ccncc1`, the call was inactive.
For the compound `CCOC(=O)c1oc2ccc(S(=O)(=O)n3nc(-c4ccc(C)cc4)cc3N)cc2c1C`, the compound was called inactive.
`COc1ccccc1/C=C/C(=O)c1ccc(NC(C)=O)cc1`: the outcome was inactive.
In the case of `CC(=O)Nc1ccc(S(=O)(=O)Nc2nc(C)nc3sc4c(c23)CCC4)cc1`, the compound was called inactive.
On to `CCOC(=O)c1c(CSC(=N)N)n(-c2ccccc2)c2cc(Br)c(OC(C)=O)cc12`, for which the compound was classed as inactive.
Turning to `CC(C)=CCN1CCN(Cc2cccc3nccnc23)CC1CCO` (centres undefined), the result was inactive.
With `Cc1ccc(/C([O-])=C(/C(=S)Nc2ccc(SC(F)F)cc2)[n+]2ccccc2)cc1[N+](=O)[O-]`, the compound was called inactive.
The value for `Cc1ccc(/C=N/NC(=O)C[n+]2ccccc2)s1` was “inactive”; that for `Cc1ccc(NC(=O)NCc2ccc3[nH]c(C)cc3c2)cc1` was “inactive”.
The value for `COc1cc(/C=C/C(=O)c2c(O)ccc3c(C)cc(=O)oc23)ccc1O` was “inactive”; that for `Cc1ccc(/C=C/c2onc(C)c2S(=O)(=O)N2CCC(C(=O)N3CCN(C)CC3)CC2)cc1` was “inactive”.
Turning to `O=C(NC(Cc1c[nH]c2ccccc12)C(=O)Nc1ccc(F)cc1)c1cccs1` (centres undefined), the result was inactive.
With `S=c1[nH]nc(-c2ccccc2)n1/N=C/c1ccc(-c2ccccc2Cl)o1`, the call was inactive.
Turning to `Cc1ccc(NC(=O)c2ncn(CCCNCC3CCCCC3)n2)cc1C`, the result was inactive.
With `CCOc1ccccc1NC(=O)c1cc(S(=O)(=O)NCc2ccco2)ccc1F`, the compound was classed as inactive.
In the case of `CN1CCc2cccc3c2[C@H]1Cc1ccc(O)c(O)c1-3`, the outcome was inactive.
For the compound `COc1ccc2cc(-c3cc(C(=O)O)c4ccccc4n3)ccc2c1`, the result was inactive.
With `CCOc1ccc(NC(=O)c2c(NC(=O)CN3CCN(C)CC3)sc3c2CCC3)cc1` the entry was “inactive”; with `CCOc1ccc(NC(=O)Cn2sc3nc(C)cc(C)c3c2=O)cc1`, “inactive”.
Regarding `CC(C)CC1c2[nH]c3ccccc3c2CCN1CCCn1cccn1` (centres undefined), the compound was called inactive.
With `Nc1ncnn1Cc1ccccc1`, the call was inactive.
The value for `CCOC(=O)C1=NN(C(=O)c2ccc(OC)cc2)C(O)(c2ccc(Cl)cc2)C1` (centres undefined) was “inactive”.
`CCC(=NN=C(CC)c1ccccc1O)c1ccccc1O`: the compound was classed as inactive.
The value for `C#CCOc1ccc(C2C3=C(CC(C)(C)CC3=O)N(CC(=O)O)C3=C2C(=O)CC(C)(C)C3)cc1OC` was “inactive”.
The value for `O=c1c2cccnc2[nH]c(=S)n1CCCN1CCN(c2ccccc2F)CC1` was “inactive”; that for `O=C(NCc1ccccc1)C(=O)Nc1nc(-c2ccccc2)cs1` was “inactive”; that for `Cc1cccc(-n2c(O)c(C=Nc3ccccc3-c3n[nH]c(=S)[nH]c3=O)c3ccccc3c2=O)n1` was “inactive”.
For the compound `O=C(CNC(=O)C1COc2ccccc2O1)N/N=C\c1ccc(Cl)cc1` (centres undefined), the compound was classed as inactive.
Consider `Nc1ccc(C(=O)OCCCc2nc3cc4ccccc4cc3[nH]2)cc1`, for which the call was inactive.
Regarding `CN(C)CCNc1nc2sc3c(c2c(=O)n1-c1ccccc1)CCCCC3`, the outcome was inactive.
With `Cc1ccc(-c2cc(-c3ccco3)c3c(N)c(C(=O)NN)oc3n2)cc1` the entry was “inactive”; with `Cc1cccc(-c2ccc(NC(=O)C3CCN(CC4CC4)CC3)cc2)c1`, “inactive”; with `CCn1ncc(CN2CCC(C(=O)Nc3cccc(-c4cccc(F)c4)c3)CC2)c1C`, “inactive”.
On to `Cc1cccn2c(=O)c3cc(C#N)c(=NC(=O)c4cccs4)n(CC(C)C)c3nc12`, for which the result was inactive.
For `COCCNC(=S)NCc1ccc2[nH]c3c(c2c1)CCCC3`, the compound was called inactive.
The value for `Cc1cc2nc3c(=O)[nH]c(=S)[nH]c3nc2cc1NC(=O)C(F)(F)F` was “inactive”; that for `Cc1cccnc1CN1CCN(Cc2nc(C(c3ccccc3)c3ccccc3)no2)CC1` was “inactive”; that for `CN1CCc2nc(SCc3cccc(Br)c3)c(C#N)cc2C1` was “inactive”.
Turning to `COc1ccc2sc(N(CCCN(C)C)C(=O)c3ccc(S(=O)(=O)N(C)Cc4ccccc4)cc3)nc2c1`, the outcome was inactive.
With `COc1ccc2sc(N(CCCN(C)C)C(=O)c3ccc(S(=O)(=O)N(C)C4CCCCC4)cc3)nc2c1` the entry was “inactive”.
`O=C(NNC(=O)c1cc2cc(OC(F)(F)F)ccc2[nH]1)c1ccc(Cl)cc1`: the outcome was inactive.
For the compound `NNC(=O)c1n[nH]c(=O)c2ccccc12`, the result was inactive.
For the compound `Cc1cccc(CS(=O)(=O)c2ncc(Cl)c(C(=O)NCc3ccccc3)n2)c1`, the compound was called inactive.
As for `CCOc1ccc(Cn2c(=O)sc3ccccc32)cc1`, the compound was called inactive.
`CCOc1ccc(N2C(=O)CC(Sc3nc4ccc(OCC)cc4s3)C2=O)cc1` (centres undefined): the result was inactive.
For the compound `Cc1ccc2nc(-c3ccc(NC(=S)NCC(C)(C)CN(C)C)cc3)sc2c1`, the call was inactive.
With `Cc1nc(-c2ccccn2)sc1C(=O)Nc1ccc(Cl)c(Cl)c1` the entry was “inactive”.
Take `CC12CCC(C(=NO)C1=O)C2(C)C` (centres undefined): the call was inactive.
For `O=[N+]([O-])c1ccc(CNC2CCCc3ccccc32)cc1` (centres undefined), the call was inactive.
Turning to `COCCCNCCCCOc1ccc(OCc2ccccc2)cc1`, the result was inactive.
The value for `CN(C)c1ccc(P(=O)(OCc2ccccc2)C(O)c2ccccc2)cc1` (centres undefined) was “inactive”; that for `CC(Oc1ccccc1F)C(=O)Nc1ccc2ccccc2c1` (centres undefined) was “inactive”.
On to `CCOc1ccccc1Nc1nnc(SC(C)C(=O)Nc2nc(-c3ccccc3)cs2)s1` (centres undefined), for which the compound was classed as inactive.
As for `CC(Oc1ccc(F)cc1)C(=O)Nc1ccc2ccccc2c1` (centres undefined), the compound was classed as inactive.
With `Cc1cc(C(=O)OC(C)C(=O)Nc2nc(-c3ccccc3)cs2)c(C)o1` (centres undefined), the compound was called inactive.
`Cc1cccc(-n2nc([N+](=O)[O-])c(=NC3CCN(Cc4ccccc4)CC3)n2O)c1`: the compound was classed as inactive.
With `Cc1ccc(C)c(NC(=S)NCCN(C2CCCCC2)C2CCCC2)c1`, the compound was called inactive.
In the case of `CCOc1ccc(-n2c(=O)c3sccc3n(Cc3cccc([N+](=O)[O-])c3)c2=O)cc1`, the call was inactive.
With `Cc1ccc(C(=O)C[n+]2ccccc2C)cc1[N+](=O)[O-]` the entry was “inactive”; with `COC(=O)Cn1c(=O)c(C(=O)CCl)c(N)n(Cc2ccccc2)c1=O`, “inactive”; with `Cc1nn(C(C)C(=O)Nc2ccccc2Cl)c(=O)c2nn(-c3ccccc3)c(C)c12` (centres undefined), “inactive”.
Consider `Cc1ccc(S(=O)(=O)N2C[C@@H](C)[C@]3(C2)[C@H](O)[C@H](OC(=O)Nc2cccs2)C[C@H]2C(=O)N(c4ccccc4)C(=O)[C@H]23)cc1`, for which the result was inactive.
`COc1ccc(/C=C2\CCCC3C2=NN(C(=O)CSc2n[nH]c(N)n2)C3c2ccc(OC)cc2)cc1` (centres undefined): the compound was called inactive.
For `Cc1ccc2[nH]c(CN3CCC(CO)(CC4CCCCO4)CC3)c(C)c2c1` (centres undefined), the result was inactive.
For the compound `COc1cc(C(=O)O/N=C2/C=CC(=O)C(C)=C2C)cc(OC)c1OC`, the compound was classed as inactive.
Consider `CC[C@@H](O)C[C@H]1CCC[C@@]2(C[C@@H]3OC(=O)/C=C/[C@@](C)(O)[C@@H](O)[C@H](C)[C@@H](O)[C@H](OC4CCC(N(C)C)C(C)O4)[C@@H](O)[C@](C)(O)CCCCC/C=C/[C@@H]4CC(C)(C)O[C@@]4(O)C[C@H](O2)[C@H]3C)O1` (some centres undefined), for which the compound was called inactive.
Regarding `COc1ccccc1NC(=O)c1cc2ccccc2o/c1=N\O`, the result was inactive.
For `O=C(Cc1cccc2ccccc12)Nc1ccc(Br)cc1C(=O)O`, the call was inactive.
In the case of `COc1ccc(/C=C/C(=O)NC(=S)N2CCN(c3ccccc3OC)CC2)cc1`, the compound was called inactive.
The value for `CCOC(=O)N1CCN(C(=O)CNC2CCCCCCC2)CC1` was “inactive”.
Consider `C=CCN=c1scc(-c2ccccc2)n1/N=C/c1ccccn1`, for which the outcome was inactive.
With `N#C/C(=C/c1ccc(-c2ccc([N+](=O)[O-])cc2)o1)c1nnc(N2CCOCC2)n1-c1ccccc1`, the result was inactive.
Regarding `O=C(O)c1ccccc1NC(=O)c1ccccc1Nc1ccccc1`, the outcome was inactive.
With `Cc1cccc2c(=O)n(C(=O)c3ccccc3)c(N)nc12` the entry was “inactive”; with `Cc1ccc2c(c1)c1c3n2CCN(CC(O)CNC(C)C)C3CCC1` (centres undefined), “inactive”.
